PI4K2A block: PI4K2A (human) kinase inhibition; Q9BTU6; purified PI4K2A, ADP-Glo luminescence, 1 h; active compounds read low; activity change, negative = inhibition, % at 76.9 µM; actives 0.13% (n = 420,000); in the data active = activity change below about -50%; inconclusive = mostly about -30% to -49%;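 note: -100% = wells without enzyme as full effect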
Target sequence (Q9BTU6 whole entry, looked up): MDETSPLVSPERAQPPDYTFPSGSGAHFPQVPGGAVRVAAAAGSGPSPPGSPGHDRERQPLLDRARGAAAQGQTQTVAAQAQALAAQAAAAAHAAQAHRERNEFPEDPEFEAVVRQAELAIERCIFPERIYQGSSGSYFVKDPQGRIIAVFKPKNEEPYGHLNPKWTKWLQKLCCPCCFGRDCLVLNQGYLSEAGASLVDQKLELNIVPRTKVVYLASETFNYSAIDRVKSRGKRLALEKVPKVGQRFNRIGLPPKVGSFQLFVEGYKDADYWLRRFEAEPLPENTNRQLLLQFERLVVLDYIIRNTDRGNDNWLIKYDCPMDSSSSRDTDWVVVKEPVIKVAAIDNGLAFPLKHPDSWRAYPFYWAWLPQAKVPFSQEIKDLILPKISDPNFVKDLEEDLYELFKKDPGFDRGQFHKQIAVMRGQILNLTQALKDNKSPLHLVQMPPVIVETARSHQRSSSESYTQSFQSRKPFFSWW
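PI4K2A activity was measured by ADP-Glo luminescence: enzyme (4 ug/mL stock) and phosphatidylinositol (1.2 mM stock) in Tris pH 7.5/MgCl2/EGTA/Triton X-100 buffer were reacted with ATP (300 microM stock) for one hour at ambient temperature.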
Nrf2 inh: blocks Nrf2 signaling; A549 ARE-Fluc reporter, luciferase luminescence, 18-24 h; Potency, µM (doses to about 46 µM), inactives show top-dose activity change, negative = inhibition, actives largely listed as inhibitors; actives 2.1% (n = 360,000); note: potency is the fitted concentration of half-maximal effect; nearly all actives have a fitted effect of over 60% in size
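Nrf2 activity is the BugLite luminescence, read 15 min after reagent at room temperature, following CellTiter-Fluor cytotoxicity readout (30 min, 37C). Compound titrations were applied for 18-24 h to 5000 A549 ARE_Fluc cells/well in 5% FBS OPTI-MEM.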
A549 viability: A549 cytotoxicity, counter-screen for Nrf2 inhibitors; A549 ARE-Fluc cells, CellTiter-Fluor viability, 18-24 h; Potency, µM (highest dose often 46 µM), inactives show at the top dose activity change, negative = cytotoxicity, usual class: inhibitors; actives 0.16% (n = 390,000); note: potency is the fitted concentration of half-maximal effect
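A549 ARE-Fluc cells in 5% FBS OPTI-MEM, 5000 cells/well, rested 2 h then exposed to compounds in concentration-response for 18-24 h at 37 °C. Viability by CellTiter-Fluor fluorescence (Ex 405/Em 525) after 30 min; luciferase luminescence (BugLite, 15 min, RT) read afterwards.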
Giardia kill: Giardia lamblia killing. activity change, % at 7.66 µM, hits read low. AID 540267. Giardia lamblia trophozoite viability. actives 0.15% (n = 340,000); in the data active = activity change below about -80%; inconclusive = between about -30% and that limit;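 note: parasites exposed to compound for two days anaerobically before the ATP read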
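Luminescence from cellular ATP indicates surviving trophozoites (100 cells/well) following 48 hrs anaerobic compound treatment at 37 deg C; signal develops 15-30 min at room temperature.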
KB-V1 MDR tox: KB-V1 MDR subline cytotoxicity | KB-V1 MDR cells viability, CellTiter-Glo, 72 h | Potency, µM (doses to about 46.1 µM), hits mostly cytotoxic | actives 3.4% (n = 400,000) | AID 1347076; note: potency is the fitted concentration of half-maximal effect; nearly all actives have a fitted effect of over 60% in size
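Readout: CellTiter-Glo luminescence, 10 min after addition. Cells: KB-V1 MDR subline, 72 h at 37 degrees C with compound. Analysis: corrected, normalized data fitted to concentration-effect curves.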
KB-3-1 cytotox: kills parental KB-3-1 adenocarcinoma cells; actives 1.4% (n = 400,000); Potency, µM (doses to about 46.1 µM), actives largely listed as cytotoxic; KB-3-1 viability, CellTiter-Glo ATP luminescence, 72 h; AID 1347075; note: potency is the fitted concentration of half-maximal effect; nearly all actives have a fitted effect of over 60% in size
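Luminescent ATP read-out (CellTiter-Glo) measures survival of drug-naive KB-3-1 cells after 72 h compound exposure at 37 °C. Titration series was screened from lowest to highest concentration, with DMSO vehicle plates as background controls.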
An asterisk follows results filed as active; i = inactive; u = inconclusive; x = no result given. Most compounds without a hit are left out; they make up all but 5.7% or so of the library. Unless noted, calls come from the whole dose curve; as a rule, active = well fitted curve in the direction sought with a large enough effect; inconclusive = small, poorly fitted or top-dose-only effect, or another doubt; inactive = no such curve, though single readings can be large; an effect the other way counts as inactive or inconclusive. Unless noted, % is set by controls: 0 for no effect and ±100 for the full control effect.

SMILES | PI4K2A block | Nrf2 inh | A549 viability | Giardia kill | KB-V1 MDR tox | KB-3-1 cytotox
S=C(Nc1ccccc1)Nc1ccc(OCc2ccc(Cl)cc2Cl)cc1 | 3.4 | 18.4µM* | 3.3% | -0.2 | i | i
O=C(NC1CCCCN(Cc2ccc(Cl)cc2)C1=O)c1ccc2ccccc2c1 (stereo not given) | -3.0 | x | x | x | x | x
Cc1nn2c(NCc3ccccn3)c3c(nc2c1-c1ccccc1)CCC3 | -0.9 | u | -19.2% | -12.8 | 9.2µM* | u
CC(Oc1ccc(Cl)cc1)C(=O)Nc1sccc1C(N)=O (stereo not given) | -4.4 | u | -1.1% | 15.2 | 9.2µM* | i
CCOC(=O)C1=C(N)Oc2ccc3ccccc3c2C1c1cccc(O)c1 (stereo not given) | 1.0 | 13.4% | 1.7% | -0.2 | i | i
Cc1ccc(CNC(=O)CN2C(=O)CSc3ccc(S(=O)(=O)N4CCCC4)cc32)cc1 | -2.9 | u | 4.0% | x | x | x
COc1cc(-c2nnc(SCc3ccccc3Cl)o2)cc(OC)c1OC | 1.9 | u | -14.6% | 8.1 | 2.31µM* | i
O=C(Nc1ccc2c(c1)OCCO2)C(CCc1ccccc1)N1CCC(Cc2ccccc2)CC1 (stereo not given) | 1.2 | x | x | x | 23.1µM* | i
Nc1ccc2nc(-c3ccc(Cl)cc3)[nH]c2c1 | -2.3 | u | -17.1% | -18.9 | i | 18.4µM*
Cc1cc2cc(C(c3nnnn3C3CCCC3)N(Cc3cccnc3)Cc3ccco3)c(=O)[nH]c2cc1C (stereo not given) | -10.1 | u | u | 6.2 | i | i
CN(C)c1ccc(CNS(=O)(=O)c2ccc3[nH]c4c(c3c2)CCCCC4)cc1 | -0.8 | u | -17.8% | x | 16.4µM* | u
CCOc1ccc(CNC(=O)CCn2c(=O)oc3ccccc32)cc1 | 5.7 | 23.5% | 2.0% | 4.3 | 23.1µM* | i
COc1cc(OC)cc(C(=O)N[C@H](C(=O)Nc2nc(-c3cc(OC)ccc3OC)cs2)C(C)C)c1 | 3.1 | u | -1.0% | 0.0 | i | i
Cc1ccc(NC(=O)CSC2=C(C#N)C(c3ccco3)CC(=O)N2)cc1 (stereo not given) | -16.7 | -22.2% | -6.1% | 30.6 | u | u
Cc1ccc(Cn2c(SCC(=O)NCc3ccccc3Cl)nc3ccsc3c2=O)cc1 | 6.8 | x | -1.4% | x | x | x
Oc1ccc(CN2CCc3ccccc3C2)c2cccnc12 | -3.4 | 5.8µM* | x | -7.4 | u | 4.61µM*
CC(C)OC(=O)C(NC(=O)c1ccccc1)=C1CCCCC1 | -6.2 | 9.2% | -6.6% | -6.3 | 20.6µM* | i
COc1ccc(Nc2cc(C)c3cc(NC(=O)c4cc(OC)cc(OC)c4)ccc3n2)cc1 | 6.5 | u | -20.3% | x | u | 8.2µM*
COc1ccc(-c2[nH]c(-c3ccc(OC)c(OC)c3)nc2SCC(=O)Nc2ccccc2)cc1 | -0.5 | 23.1µM* | u | x | i | i
COc1cc(-n2c(C)nc3cc(C(=O)N4CCN(C(C)=O)CC4)ccc32)cc(OC)c1OC | -0.4 | x | x | x | x | x
C#CCNC(=O)CSCc1nc(-c2ccc(OCC)cc2)oc1C | 1.7 | x | x | x | x | x
Cc1cc(C(=O)CN2C(=O)C(=O)N(Cc3ccccc3)C2=O)c(C)n1Cc1ccccc1 | 1.6 | -41.2% | -1.1% | 7.6 | 20.6µM* | i
COc1cc(/C=C/c2nc3ccccc3c(=O)[nH]2)cc(Cl)c1O | 1.8 | -12.8% | 0.4% | 36.8 | i | i
COc1ccc(-c2n[nH]c(C(F)(F)F)c2-c2cc3ccccc3o2)c(O)c1 | 1.6 | 16.4µM* | 16.4µM* | -7.5 | 18.4µM* | i
O=C(/C=C/c1ccc([N+](=O)[O-])s1)N1CCN(c2ccccc2)CC1 | -1.4 | u | -19.4% | u | i | i
COc1cccc(COc2ccccc2C2Nc3ccc(Br)cc3C(=O)N2NC(=O)c2ccncc2)c1 (stereo not given) | -3.5 | 3.2% | 3.9% | 1.1 | 8.2µM* | u
Cc1cccn2c(=O)c3cc(C(=O)NCC4CCCO4)c(=N)n(CCN4CCOCC4)c3nc12 (stereo not given) | 0.2 | u | u | 3.2 | i | i
C[C@H]1[C@@H](NCC2CCCCC2)CC[C@@]23CCCN2C(=O)CCC[C@@H]13 | 3.2 | x | x | x | x | x
